# Unmarked numbers belong to inactive results. Records with an inconclusive call do not appear. Where a call stands in place of a potency, no number is given. Active and inactive are the calls of the source. Unless noted, calls come from the whole dose curve.
# Assays:
# [1] = Nuclear factor erythroid 2-related factor 2/antioxidant responsive element (Nrf2/ARE) small molecule agonists: qHTS cell viability counter screen in human keratinocytes (AID 1919968; active = well fitted curve in the direction sought with a large enough effect in the repeat runs; an effect the other way counts as inactive or inconclusive; note: nearly all actives have a fitted effect of over 55% in size)
# Procedure, shortened: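 Parallel cytotoxicity read: KeratinoSens HaCaT cells, compound treatment 23 h, viability by CellTiter-Fluor fluorescence 1 h post-reagent.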
# [2] = Nuclear factor erythroid 2-related factor 2/antioxidant responsive element (Nrf2/ARE) small molecule agonists: luciferase reporter gene qHTS assay in human keratinocytes (AID 1919969); note: nearly all actives have a fitted effect of over 35% in size
# [3] = target: Gonadotropin-releasing hormone receptor (Homo sapiens) (UniProt P30968); assay: Human gonadotropin-releasing hormone receptor (GnRHR) small molecule agonists, calcium flux assay in GnRHR-HEK293 cells (AID 1920063); note: nearly all actives have a fitted effect of over 35% in size
# Gonadotropin-releasing hormone receptor (Homo sapiens), sequence (P30968 whole entry, looked up): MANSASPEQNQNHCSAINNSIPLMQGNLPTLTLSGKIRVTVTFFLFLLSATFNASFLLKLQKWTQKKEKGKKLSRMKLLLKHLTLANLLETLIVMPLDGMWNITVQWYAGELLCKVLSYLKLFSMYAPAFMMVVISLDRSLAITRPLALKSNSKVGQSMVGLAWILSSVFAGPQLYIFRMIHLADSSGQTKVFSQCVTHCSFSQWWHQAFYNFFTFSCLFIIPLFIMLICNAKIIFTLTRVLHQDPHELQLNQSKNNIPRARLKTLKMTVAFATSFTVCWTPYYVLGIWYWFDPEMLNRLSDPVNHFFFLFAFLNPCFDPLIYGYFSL
# Procedure, shortened: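 Calcium flux, agonist mode, human GnRHR stably integrated in HEK293; dye 1 h at 37 C before compound; Ex/Em=480/540 kinetic read, 3 min; 15 concentrations, triplicate.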
# [4] = target: KiSS-1 receptor (Homo sapiens) (UniProt Q969F8); assay: Human kisspeptin (KISS1R) small molecule agonists, calcium flux assay in KISS1R-HEK293 cells (AID 1920064; active = well fitted curve in the direction sought with a large enough effect in the repeat runs; an effect the other way counts as inactive or inconclusive)
# KiSS-1 receptor (Homo sapiens), sequence (Q969F8 whole entry, looked up): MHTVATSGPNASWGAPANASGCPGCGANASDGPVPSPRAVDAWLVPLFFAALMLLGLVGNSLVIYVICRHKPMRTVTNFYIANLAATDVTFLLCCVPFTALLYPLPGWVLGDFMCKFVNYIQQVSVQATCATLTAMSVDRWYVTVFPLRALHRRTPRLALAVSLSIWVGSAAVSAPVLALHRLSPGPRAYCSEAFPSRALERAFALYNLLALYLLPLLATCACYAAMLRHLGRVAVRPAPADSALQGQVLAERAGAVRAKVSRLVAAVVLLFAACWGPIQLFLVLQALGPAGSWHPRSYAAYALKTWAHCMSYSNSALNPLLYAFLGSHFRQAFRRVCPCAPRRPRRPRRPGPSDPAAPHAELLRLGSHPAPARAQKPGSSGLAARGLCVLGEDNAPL
# Procedure, shortened: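 Triplicate 15-concentration series were applied to dye-loaded human KISS1R HEK293 cells, and agonist-evoked calcium fluorescence was captured for 3 min.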
# [5] = G protein-coupled receptor (GPCR) small molecule agonists, calcium flux assay: HEK293 wild type cell line counter screen (AID 1920065)
# Procedure, shortened: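 Non-specific calcium responders were flagged by adding DMSO-dissolved compounds to dye-loaded cells and reading 480/540 nm fluorescence each second for 3 min; ATP served as positive control.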
# [6] = p53 small molecule agonists, cell-based qHTS assay with human liver microsomes (AID 1963577);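 note: p53 response element beta-lactamase reporter cells with liver microsomes plus NADPH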
# Procedure, shortened: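 In this qHTS, p53 response-element beta-lactamase cells receive test compound together with a microsome/NADPH activating system (0.5 mg/mL final each) and are incubated 16 h at 37 C before LiveBLAzer fluorescence detection.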
# [7] = p53 small molecule agonists, cell-based qHTS assay with rat liver microsomes (AID 1963578)
# Procedure, shortened: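 Agonist mode in p53RE-bla reporter cells, with compounds co-incubated 16 h at 37 C alongside 0.5 mg/mL rat liver microsomes and 0.5 mg/mL NADPH (final), followed by a 2 h LiveBLAzer detection step.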
# [8] = p53 small molecule agonists, cell-based qHTS assay with human liver microsomes: qHTS cell viability counter screen (AID 1963579); note: nearly all actives have a fitted effect of over 45% in size
# Procedure, shortened: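 Metabolically activated exposure: compounds, human liver microsomes and NADPH (0.5 mg/mL final apiece) were added to p53RE-bla cells seeded 5 h earlier, left 16 h at 37 C, and then assessed for viability by CellTiter-Glo luminescence.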
# [9] = p53 small molecule agonists, cell-based qHTS assay with rat liver microsomes: qHTS cell viability counter screen (AID 1963580); note: nearly all actives have a fitted effect of over 45% in size
# Procedure, shortened: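 Counter screen for cytotoxicity under metabolic activation: rat liver microsomes and NADPH, 0.5 mg/mL final each, added with compounds to p53RE-bla HCT-116 cells; 16 h at 37 C, then ATP luminescence read.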
# [10] = p53 small molecule agonists, cell-based qHTS assay: qHTS cell viability counter screen (AID 1963581); note: nearly all actives have a fitted effect of over 45% in size
# Procedure, shortened: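 Multiplexed with the reporter read, a CellTiter-Glo step (30 min, room temperature) gauges ATP-based viability of HCT-116 p53RE-bla cells after 16 h compound incubation at 37 C.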
# [11] = p53 small molecule agonists, cell-based qHTS assay (AID 1963582; active = well fitted activation curve with a large enough effect in the signal ratio in the repeat runs, not every such curve was filed as active; the % refers to the signal ratio)
# Procedure, shortened: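 Beta-lactamase reporter cells (p53RE-bla) treated with compounds for 16 h at 37 C; FRET substrate, 2 h, room temperature; fluorescence intensity.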
# [12] = target: 5-hydroxytryptamine receptor 2A (Homo sapiens) (UniProt P28223); assay: 5-hydroxytryptamine receptor 2A (HTR2A) small molecule antagonists, cell-based qHTS assay (AID 1963586); note: nearly all actives have a fitted effect of over 45% in size; note: potency is the fitted concentration of half-maximal effect
# 5-hydroxytryptamine receptor 2A (Homo sapiens), sequence (P28223 whole entry, looked up): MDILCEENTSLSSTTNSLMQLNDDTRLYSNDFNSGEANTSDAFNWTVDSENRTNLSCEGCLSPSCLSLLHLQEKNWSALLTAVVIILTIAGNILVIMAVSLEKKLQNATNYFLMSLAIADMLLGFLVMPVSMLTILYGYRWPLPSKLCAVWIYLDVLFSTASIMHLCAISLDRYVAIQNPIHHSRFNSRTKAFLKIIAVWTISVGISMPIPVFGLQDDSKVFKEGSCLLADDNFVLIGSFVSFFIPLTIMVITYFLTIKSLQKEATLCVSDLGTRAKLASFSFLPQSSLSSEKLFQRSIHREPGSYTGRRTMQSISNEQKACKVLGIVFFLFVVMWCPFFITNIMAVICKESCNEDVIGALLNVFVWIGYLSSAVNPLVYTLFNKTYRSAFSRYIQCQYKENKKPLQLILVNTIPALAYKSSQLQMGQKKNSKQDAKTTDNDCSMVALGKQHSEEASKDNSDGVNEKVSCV
# Procedure, shortened: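 CHO cells stably expressing human HTR2A were plated for 18 h at 37 C, then loaded with calcium dye for 1 h. Compounds were preincubated 5 min at room temperature before DOI (4 nM solution) was added. Kinetic fluorescence was read for 3 min.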
# [13] = target: 5-hydroxytryptamine receptor 2A (Homo sapiens) (UniProt P28223); assay: 5-hydroxytryptamine receptor 2A (HTR2A) small molecule agonists, cell-based qHTS assay (AID 1963587); note: nearly all actives have a fitted effect of over 30% in size
# Procedure, shortened: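 HTR2A-CHO cells, plated 18 h at 37 C/5% CO2, dye-loaded 1 h at 37 C; compounds in DMSO added by pin tool (agonist mode). Intracellular calcium flux read as kinetic fluorescence on FDSS over 2 min at 1 s intervals.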
# [14] = target: Muscarinic acetylcholine receptor M1 (Homo sapiens) (UniProt P11229); assay: Cholinergic receptor muscarinic 1 (CHRM1) small molecule antagonists, cell-based qHTS assay (AID 1963588); note: nearly all actives have a fitted effect of over 40% in size
# Muscarinic acetylcholine receptor M1 (Homo sapiens), sequence (P11229 whole entry, looked up): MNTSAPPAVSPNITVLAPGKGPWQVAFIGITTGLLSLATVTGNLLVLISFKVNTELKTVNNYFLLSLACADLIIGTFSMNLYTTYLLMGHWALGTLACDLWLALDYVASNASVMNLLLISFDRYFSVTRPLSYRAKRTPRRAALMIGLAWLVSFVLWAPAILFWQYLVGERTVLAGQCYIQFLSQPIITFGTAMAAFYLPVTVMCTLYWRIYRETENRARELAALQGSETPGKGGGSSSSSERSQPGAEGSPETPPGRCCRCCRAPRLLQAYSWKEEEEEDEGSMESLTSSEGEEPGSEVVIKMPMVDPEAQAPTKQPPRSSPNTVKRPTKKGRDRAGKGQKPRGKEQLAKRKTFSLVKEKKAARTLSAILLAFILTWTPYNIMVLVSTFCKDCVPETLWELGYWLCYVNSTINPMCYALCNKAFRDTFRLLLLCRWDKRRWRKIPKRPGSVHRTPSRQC
# Procedure, shortened: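 Compounds were tested at 15 concentrations in three independent runs. Dye-loaded CHRM1-CHO cells were exposed 5 min at room temperature before stimulation by acetylcholine added at 50nM. Intracellular calcium was read kinetically on FDSS for 3 min.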
# [15] = target: Muscarinic acetylcholine receptor M1 (Homo sapiens) (UniProt P11229); assay: Cholinergic receptor muscarinic 1 (CHRM1) small molecule agonists, cell-based qHTS assay (AID 1963589); note: nearly all actives have a fitted effect of over 35% in size
# Procedure, shortened: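 qHTS, 15-point titration, 3 independent runs: compounds pin-transferred onto dye-loaded CHRM1-CHO cells (human M1), calcium fluorescence followed every second to detect agonism.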
# [16] = cAMP Responsive Elements (CRE) small molecule antagonists, cell-based qHTS assay (AID 1963591; active = well fitted inhibition curve with a large enough effect in the signal ratio in the repeat runs, not every such curve was filed as active; the % refers to the signal ratio)
# Procedure, shortened: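 Fluorescence intensity from cleaved LiveBLAzer B/G substrate (2 h, room temperature) quantified CRE-bla activity in HEK 293T cells exposed 3 h to compound with 0.25 uM final NKH477.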
# [17] = target: Beta-2 adrenergic receptor (Homo sapiens) (UniProt P07550); assay: Adrenergic beta2 receptor (ADRB2) small molecule antagonists, cell-based qHTS assay (AID 1963592); note: series mostly up to about 92 µM; nearly all actives have a fitted effect of over 50% in size
# Beta-2 adrenergic receptor (Homo sapiens), sequence (P07550 whole entry, looked up): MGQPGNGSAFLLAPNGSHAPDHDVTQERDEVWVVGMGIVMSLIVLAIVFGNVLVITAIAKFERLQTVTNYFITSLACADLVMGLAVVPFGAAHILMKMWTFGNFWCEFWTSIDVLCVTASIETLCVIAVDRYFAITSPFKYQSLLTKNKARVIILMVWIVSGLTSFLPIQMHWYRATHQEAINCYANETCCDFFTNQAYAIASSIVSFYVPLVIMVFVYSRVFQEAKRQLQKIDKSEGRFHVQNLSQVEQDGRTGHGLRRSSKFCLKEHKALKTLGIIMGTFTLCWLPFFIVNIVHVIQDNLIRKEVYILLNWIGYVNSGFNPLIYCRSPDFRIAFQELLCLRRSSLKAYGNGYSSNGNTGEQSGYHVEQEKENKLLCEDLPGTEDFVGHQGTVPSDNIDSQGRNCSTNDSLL
# Procedure, shortened: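 Assay format: CHO-ADRB2 cells, 18-20hr seeding at 37C/5% CO2, then compound plus 1nM isoproterenol agonist mix for 0.5hr RT. Homogeneous time-resolved fluorescence cAMP detection after 1hr, expressed as 665/615 nm ratio.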
# [18] = target: D(2) dopamine receptor (Homo sapiens) (UniProt P14416); assay: Dopamine D2 receptor (DRD2) small molecule agonists, cell-based qHTS assay (AID 1963594); note: nearly all actives have a fitted effect of over 35% in size
# D(2) dopamine receptor (Homo sapiens), sequence (P14416 whole entry, looked up): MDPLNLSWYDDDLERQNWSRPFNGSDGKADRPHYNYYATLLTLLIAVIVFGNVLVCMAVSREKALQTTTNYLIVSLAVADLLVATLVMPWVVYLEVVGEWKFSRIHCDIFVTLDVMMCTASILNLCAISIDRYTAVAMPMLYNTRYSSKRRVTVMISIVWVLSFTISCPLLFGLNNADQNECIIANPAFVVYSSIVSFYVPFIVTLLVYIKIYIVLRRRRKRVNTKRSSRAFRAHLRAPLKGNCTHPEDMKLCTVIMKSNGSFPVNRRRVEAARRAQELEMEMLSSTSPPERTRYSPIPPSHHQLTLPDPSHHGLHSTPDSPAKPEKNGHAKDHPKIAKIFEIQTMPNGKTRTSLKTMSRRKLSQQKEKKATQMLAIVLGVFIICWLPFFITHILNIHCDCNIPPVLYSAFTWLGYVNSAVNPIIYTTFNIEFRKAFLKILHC
# Procedure, shortened: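 HEK293 cells stably expressing DRD2 were cultured 24 h at 37 C, then given Ro20-1724 (0.1 mM final) and compounds for 10 min at room temperature. NKH477 (200nM) was then added for 30 min. cAMP was read by HTRF.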
# [19] = target: D(2) dopamine receptor (Homo sapiens) (UniProt P14416); assay: Dopamine D2 receptor (DRD2) small molecule antagonists, cell-based qHTS assay (AID 1963595; active = well fitted inhibition curve with a large enough effect in the signal ratio in the repeat runs, with a control signal flat; the % refers to the signal ratio)
# Procedure, shortened: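 Readout: HTRF cAMP, cAMP-d2 competing with cellular cAMP for anti-cAMP cryptate, read after 1 h. Cells: DRD2-HEK293. Conditions: 0.1 mM Ro20-1724, 12 nM quinpirole, 200 nM NKH477, 30 min RT.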
# [20] = cAMP Responsive Elements (CRE) small molecule agonists, cell-based qHTS assay (AID 1963590)
# Procedure, shortened: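 Quantitative HTS for CRE agonists: HEK 293T CRE-bla cells, overnight plating, 3 h compound incubation at 37 C/5% CO2, then 2 h room-temperature LiveBLAzer B/G FRET substrate loading.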
smiles,measurement,setting,value
CC(C)C[C@@H]1[C@H](c2ccccc2)OC(=O)N1CCCN1CCCCCC1,Potency,[1],inactive
same,Potency,[2],inactive
same,Potency,[3],inactive
same,outcome,[4],inactive
same,outcome,[5],inactive
same,Potency,[6],inactive
same,Potency,[7],inactive
same,Potency,[8],inactive
same,Potency,[9],inactive
same,Potency,[10],inactive
same,Potency,[11],inactive
same,Potency,[12],2590 nM (active)
same,Potency,[13],inactive
same,Potency,[14],inactive
same,Potency,[15],inactive
same,Potency,[16],inactive
same,Potency,[17],inactive
same,Potency,[18],inactive
same,Potency,[19],inactive
CCCCC(=O)O[C@]1(C(=O)CO)CC[C@H]2[C@@H]3CCC4=CC(=O)CC[C@]4(C)[C@H]3[C@@H](O)C[C@@]21C,Potency,[1],inactive
same,Potency,[2],inactive
same,Potency,[3],inactive
same,outcome,[4],inactive
same,outcome,[5],inactive
same,Potency,[6],inactive
same,Potency,[7],inactive
same,Potency,[8],inactive
same,Potency,[9],inactive
same,Potency,[10],inactive
same,Potency,[11],inactive
same,Potency,[12],inactive
same,Potency,[13],inactive
same,Potency,[14],inactive
same,Potency,[15],inactive
same,Potency,[17],inactive
same,Potency,[18],inactive
same,Potency,[19],inactive
CC(C)(C)c1cc(CCC(=O)OCCSCCOC(=O)CCc2cc(C(C)(C)C)c(O)c(C(C)(C)C)c2)cc(C(C)(C)C)c1O,Potency,[1],inactive
same,Potency,[2],inactive
same,Potency,[3],inactive
same,outcome,[4],inactive
same,outcome,[5],inactive
same,Potency,[6],inactive
same,Potency,[7],inactive
same,Potency,[8],inactive
same,Potency,[9],inactive
same,Potency,[10],inactive
same,Potency,[11],inactive
same,Potency,[12],inactive
same,Potency,[13],inactive
same,Potency,[14],inactive
same,Potency,[15],inactive
same,Potency,[17],inactive
same,Potency,[18],inactive
CCOc1ccccc1O,Potency,[1],inactive
same,Potency,[2],inactive
same,Potency,[3],inactive
same,outcome,[4],inactive
same,outcome,[5],inactive
same,Potency,[6],inactive
same,Potency,[7],inactive
same,Potency,[8],inactive
same,Potency,[9],inactive
same,Potency,[10],inactive
same,Potency,[11],inactive
same,Potency,[12],inactive
same,Potency,[13],inactive
same,Potency,[14],inactive
same,Potency,[15],inactive
same,Potency,[16],inactive
same,Potency,[17],inactive
same,Potency,[18],inactive
same,Potency,[19],inactive
CCCn1cnc2c1c(=O)n(CCCCC(C)=O)c(=O)n2C,Potency,[1],inactive
same,Potency,[2],inactive
same,Potency,[3],inactive
same,outcome,[4],inactive
same,outcome,[5],inactive
same,Potency,[6],inactive
same,Potency,[7],inactive
same,Potency,[8],inactive
same,Potency,[9],inactive
same,Potency,[10],inactive
same,Potency,[11],inactive
same,Potency,[12],inactive
same,Potency,[13],inactive
same,Potency,[14],inactive
same,Potency,[15],inactive
same,Potency,[17],inactive
same,Potency,[18],inactive
same,Potency,[19],inactive
CC(C)Nc1nc(N)nc(Cl)n1,Potency,[1],inactive
same,Potency,[2],inactive
same,Potency,[3],inactive
same,outcome,[4],inactive
same,outcome,[5],inactive
same,Potency,[6],inactive
same,Potency,[7],inactive
same,Potency,[8],inactive
same,Potency,[9],inactive
same,Potency,[10],inactive
same,Potency,[11],inactive
same,Potency,[12],inactive
same,Potency,[13],inactive
same,Potency,[14],inactive
same,Potency,[15],inactive
same,Potency,[20],inactive
same,Potency,[17],inactive
same,Potency,[18],inactive
same,Potency,[19],inactive
NC[C@H]1O[C@H](O[C@H]2[C@H](O[C@@H]3O[C@H](CO)[C@@H](O)[C@H]3O)C(O)[C@H](N)C[C@@H]2N)[C@H](N)[C@@H](O)[C@@H]1O (stereo partly drawn),"activity change, negative = cytotoxicity",[1],-6.49% [at 8.39 µM]
same,"activity, positive = activation",[2],-8.73% [at 8.39 µM]
same,activity change,[3],"-0.504% [at 5.22 µM, hits give high values]"
same,activation,[4],-0.532% [at 6.97 µM]
same,activation,[5],-0.0987% [at 5.23 µM]
same,activation,[6],0.817% [at 5.99 µM]
same,activation,[7],-0.761% [at 5.99 µM]
same,"activity change, negative = cytotoxicity",[8],26.1% [at 5.99 µM]
same,"activity change, negative = cytotoxicity",[9],1.61% [at 5.99 µM]
same,"activity change, negative = cytotoxicity",[10],0.386% [at 5.99 µM]
same,activation,[11],-3.27% [at 5.99 µM]
same,"activity, negative = inhibition",[12],2.42% [at 5.62 µM]
same,activation,[13],-4.1% [at 7.02 µM]
same,"activity, negative = inhibition",[14],1.47% [at 5.58 µM]
same,activation,[15],0.272% [at 6.97 µM]
same,activation,[20],4.47% [at 8.39 µM]
same,"activity change, negative = inhibition",[17],7.44% [at 8.39 µM]
same,"activity change, negative = inhibition",[19],-1.87% [at 8.38 µM]

# Source: PubChem BioAssay (Tox21)
